Screening results from PubChem.
HEK cytotox: HEK 293 cell cytotoxicity. Potency, µM (top dose mostly 115 µM), actives largely listed as inhibitors. HEK 293 viability, ATP luminescence (CellTiter-Glo), 48-72 h. 6.6% of 94,000 active; further: nearly all actives have a fitted effect of over 60% in size
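qHTS cytotoxicity; HEK 293, 250 cells/well; compound pinned; 48 or 72 hr, 37 degree Celsius, 5% CO2, 95% humidity; CellTiter-Glo, 10 min RT; luminescence (ATP).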
hNpr1 antagonist: human Npr1 receptor antagonism; HEK293 hNpr1 GloSensor cGMP, ANP-stimulated luminescence; Potency, µM (series often up to 46.3 µM), usual class: inhibitors; 1.6% of 76,000 active; calls by dose curve; further: nearly all actives have a fitted effect of over 60% in size
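HEK293 cells stably expressing human Npr1 and cGMP GloSensor pGS-40F, loaded 2 h with 2% GloSensor reagent, given compound 30 min at room temperature. Luminescence read before and 20 min after 0.1 nM hNppA.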
FLuc inh: blocks purified firefly luciferase enzyme activity; Potency, µM (titrated, usually from 115 µM), usual class: inhibitors; P08659; 2.5% of 76,000 active; purified P. pyralis luciferase, luminescence, biochemical; further: nearly all actives have a fitted effect of over 65% in size
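Purified P. pyralis luciferase (10nM final) in 50mM Tris acetate pH 7.5, 10mM Mg acetate, 0.01% Tween-20, 0.05% BSA with 10uM D-luciferin and 10uM ATP. Compounds titrated qHTS. Luminescence imaged on CCD.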
NIH3T3 tox: kills NIH 3T3 cells; AID 1345082; Potency, µM (doses to about 96.7 µM), usual class: inhibitors; 4.3% of 94,000 active; NIH 3T3 viability, CellTiter-Glo ATP luminescence, 48-72 h; further: nearly all actives have a fitted effect of over 55% in size
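Cytotoxicity is measured as loss of cellular ATP: NIH 3T3 cells (400/well) are exposed to compound for 48 or 72 hr at 37 °C, then CellTiter-Glo luminescence is imaged after 10 min at room temperature.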
GPT2 inh: GPT2 alanine aminotransferase inhibition; Q8TD30; Recombinant GPT2, coupled pyruvate oxidase/HRP Amplex Red fluorescence; Potency, µM (titrated, usually from 57.7 µM), actives largely listed as inhibitors; 0.25% of 100,000 active; AID 1671188; further: nearly all actives have a fitted effect of over 60% in size
Target sequence (Q8TD30 whole entry, looked up): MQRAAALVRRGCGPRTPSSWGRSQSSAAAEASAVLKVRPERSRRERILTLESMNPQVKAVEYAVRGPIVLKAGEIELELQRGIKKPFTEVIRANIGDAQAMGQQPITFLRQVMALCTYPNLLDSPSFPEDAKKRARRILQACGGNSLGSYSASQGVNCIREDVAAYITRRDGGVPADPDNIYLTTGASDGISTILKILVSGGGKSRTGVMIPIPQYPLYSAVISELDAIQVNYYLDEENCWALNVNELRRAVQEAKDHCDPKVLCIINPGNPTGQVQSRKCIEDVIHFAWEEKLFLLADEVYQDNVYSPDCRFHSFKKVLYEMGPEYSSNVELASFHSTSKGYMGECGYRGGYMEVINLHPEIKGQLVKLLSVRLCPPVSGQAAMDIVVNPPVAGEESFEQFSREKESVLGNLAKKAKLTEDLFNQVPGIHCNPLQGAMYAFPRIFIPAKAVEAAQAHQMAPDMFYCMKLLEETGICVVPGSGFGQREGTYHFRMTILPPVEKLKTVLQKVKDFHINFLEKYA
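Fluorescence read-out: pyruvate from GPT2 turnover coupled to pyruvate oxidase, HRP and Amplex Red (0.2mM ThPP, 0.2U/mL PO and HRP, 50uM Amplex final). Substrates 250uM a-KG, 2mM L-alanine; enzyme 10ng/uL; 30 min RT.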
Numbers stand for hits; i = inactive; ? = inconclusive; nt = no result shown. The list is not random: actives were taken first. Their share in the collection is about 10%. Unless noted, the call rests on the fitted dose curve; in most records, active means well fitted curve in the direction sought with a large enough effect; inconclusive means small, poorly fitted or top-dose-only effect, or another doubt; inactive means no such curve, though single readings can be large; an effect the other way counts as inactive or inconclusive.

SMILES | HEK cytotox | hNpr1 antagonist | FLuc inh | NIH3T3 tox | GPT2 inh
CC(Cc1ccncc1)Nc1nccc(-c2cnn(-c3ccccc3F)c2)n1 (centres undefined) | 35µM | i | ? | ? | i
O=C(CCc1ccc(O)cc1)N1CCN(Cc2ccccc2)CC(O)C1 (centres undefined) | i | i | i | i | i
COC1CCN(C(=O)C2(C)CN(Cc3ccccc3)Cc3ccc(Nc4ccccc4)nc32)CC1 (centres undefined) | ? | i | i | ? | i
Cc1cnc(-c2cccnc2)n1CC1CCCN(C(=O)NC2CCCCC2)C1 (centres undefined) | i | nt | nt | i | i
COc1cccc(C(=O)N2CC(Oc3ccccc3-c3nc(-c4ccccc4)no3)C2)c1 | 20µM | i | ? | ? | i
CC1(C(=O)NCc2ccncc2)CCCc2cnc(Nc3ccccc3F)nc21 (centres undefined) | ? | i | i | ? | i
Cc1cc(C)n(CC(=O)N2CC(N(C)Cc3cccnc3)C2)n1 | i | i | 35.5µM | i | i
COc1ccc(-n2nc(C)c([C@@H]3C=C[C@@H](NCc4ccccc4)C3)c2C)cc1 | 79µM | ? | 50µM | ? | i
CCc1nc(-c2ccc(OC3CCN(C(=O)Cc4ccccc4F)C3)cc2)no1 (centres undefined) | ? | nt | nt | ? | i
COc1ccccc1-c1cc(NCc2ccncc2)c2onc(C)c2n1 | ? | i | i | ? | i
Cc1ccccc1NC(=O)c1cnc2c(c1)N(Cc1ccccc1)CCC2 | ? | i | i | ? | i
CN(Cc1ncc[nH]1)c1ccc(-c2nc(CCCc3ccccc3)no2)cn1 | 45µM | ? | ? | ? | i
O=C(NCCCc1ccccc1)c1cc(-c2cccs2)c2cccn2n1 | ? | nt | nt | ? | i
O=[S+]([O-])(c1ccccc1)N1CC2(COCCN(c3nccc(C(F)(F)F)n3)C2)C1 | 89.1µM | i | i | ? | ?
O=C(NCc1cccs1)C1CCCN(c2ccnc3ccnn23)C1 (centres undefined) | 89.1µM | nt | nt | ? | ?
Cc1cc(C(=O)N2CCCCC2c2nc(CCOCC3CCOCC3)no2)nn1C (centres undefined) | i | nt | nt | i | i
O=C(COc1ccc(Cl)cc1)N1CCC(c2n[nH]c(=O)n2Cc2ccc(F)cc2)CC1 | ? | i | i | 3.2µM | i
CC(C)n1nc(OC(C)(C)C(=O)Nc2cccnc2)c2cc(CN3CCOCC3)ccc21 | i | i | i | 28.2µM | i
COCC(=O)N[C@@H]1C=C[C@@H](c2c(C)nn(-c3ccc(C(C)(C)C)cc3)c2C)C1 | 40µM | i | ? | 22µM | i
CCNC(=O)N1CCC(OC)c2ccccc2N(C)C(=O)C1 (centres undefined) | i | nt | nt | ? | nt
COc1ccc(F)cc1-c1cccc(C(=O)NCCN[S+](C)(=O)[O-])c1 | i | nt | nt | i | i
Oc1ccccc1CN1CCNc2cnc(Oc3ccccc3)cc2C1 | 79.4µM | ? | i | ? | i
O=C(NCc1ccccc1F)c1ccc2nnc(C3CCOCC3)n2c1 | i | nt | nt | i | nt
COC1C(=O)N(c2cccc(F)c2)C12CCN(C(=O)c1cccnc1C)CC2 (centres undefined) | i | i | i | i | i
O=C(NCc1ccc(Cl)cc1)c1cc2n(n1)CC(c1ccc(Cl)cc1)OC2 (centres undefined) | ? | ? | i | 35.5µM | i
SMILES | HEK cytotox | hNpr1 antagonist | FLuc inh | NIH3T3 tox | GPT2 inh
O=C(Nc1ccc(-c2cccc(F)c2)cc1)C1CCCN1Cc1cnc[nH]1 (centres undefined) | i | i | ? | ? | i
Cc1ccc(CNC(=O)c2cc3n(n2)CC(c2ccc(Cl)cc2)OC3)cc1 (centres undefined) | ? | ? | i | ? | i
Cc1onc(C(=O)NCc2ccc3[nH]c(-c4ccc(F)cc4)c(C)c3c2)c1CO | ? | ? | ? | ? | i
COc1ccccc1CC(=O)N1CCCc2ncc(C(=O)Nc3cccc(Cl)c3)cc21 | 56µM | ? | i | ? | i
O=C(NCCn1cccc1-c1nc(-c2ccccc2)no1)c1ccccc1F | ? | i | ? | ? | i
COCCN[C@@H]1C[C@@H]2c3[nH]c4ccccc4c3C[C@@H](C(=O)OC)N2[C@H](c2ccc(C(F)(F)F)cc2)C1 | 35µM | i | i | 45µM | i
Cc1cccc(CN2CCCN(S(=O)(=O)c3ccccc3)CCC(=O)NCC2)c1 | ? | i | i | ? | i
CC1(C(=O)NCc2ccncc2)CCc2cnc(NCc3ccccc3)nc21 (centres undefined) | i | i | i | 45µM | i
CNC(=O)c1cc(C2CC2)nc2c1c(C1CCCN1C(=O)c1ccc(Cl)cc1)nn2C (centres undefined) | i | nt | nt | i | nt
Cc1ccc(C(=O)N2CCC(n3cc(-c4nc(-c5ccccc5)no4)nn3)CC2)s1 | 44.7µM | ? | i | ? | i
CN1c2cc(C(=O)Nc3ccc(F)cc3)ccc2C(=O)N2CCCCCC21 (centres undefined) | ? | i | 25µM | ? | i
COc1ccccc1CCNC(=O)c1nc2cccnc2n(-c2ccccc2OC)c1=O | i | nt | nt | i | i
Cc1ccc(NC(=O)Nc2ccc(C)n(CC(=O)Nc3ccccc3)c2=O)cc1 | i | i | 0.79µM | i | i
O=c1cc(-c2cccnc2)oc2c(-c3ccccc3F)nccc12 | ? | i | i | 20µM | i
COc1ccc(-c2nccn3cc(C(=O)NCc4nc5ccccc5n4C)nc23)cc1 | 28µM | ? | i | ? | i
O=C1Nc2ccccc2CC12CCN(Cc1ccc(F)cc1)CC2 | ? | i | i | i | i
O=C(NCCc1ccc(F)cc1)C1CCCN(Cc2cccc(-c3ccc(F)cc3F)c2)C1 (centres undefined) | 40µM | nt | nt | ? | i
O=C(Nc1ccccc1F)NC1CCN(Cc2cccc(-c3cccs3)c2)CC1 | 25µM | nt | nt | 25µM | i
O=C(CN1C(=O)NC(c2ccc(Cl)cc2)C2=C1COC2=O)NCCc1ccc(Cl)cc1 (centres undefined) | 45µM | i | i | ? | ?
O=[S+]1([O-])NC2(CCN(Cc3ccc(C(F)(F)F)cc3)C2)CNc2ccccc21 (centres undefined) | 44.7µM | ? | i | ? | i
O=C(NC1CCN(c2nccc(Nc3ccccc3F)n2)CC1)c1ccccc1Cl | ? | nt | nt | ? | i
CCc1ccc(NC(=O)Cn2c(N(C)Cc3ccccc3)nc(C)cc2=O)cc1 | 35µM | ? | i | ? | i
CNc1ccc(-c2noc([C@@H]3CCCN3Cc3ccccn3)n2)cn1 | i | i | ? | ? | i
O=C(CN1C(=O)NC(c2ccc(Cl)cc2)C2=C1COC2=O)Nc1ccc(C(F)(F)F)cc1 (centres undefined) | ? | ? | i | 22µM | i
COc1cccc(-c2cc(C3CCN(C(=O)Nc4ccc(F)cc4F)CC3)[nH]n2)c1 | ? | i | i | ? | i
CSc1ccc(C(=O)N2CC(=O)N(Cc3cccc(F)c3)CC(O)C2)cc1 (centres undefined) | i | nt | nt | ? | nt
